Measured values published in the supplement of paper PMC6555819.

Assays:
Experiment in all cases: PBM binding z-score (relative to random genomic background probes); higher = stronger binding; sequences stand for … in GC…GCGATTGACAGCGTAGAATGAAGG
[1] = system: FXR:RXRa (NR concentration 270 nM, RXRa partner concentration 90 nM)
Summary of the method: (§1)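 Custom Agilent 4×180K protein-binding microarrays carried double-stranded probes, each with a 34-nt variable region. These regions held direct-repeat seeds, single-nucleotide variants, half-site ablations and random human genomic background sequences. Ligand-free nuclear receptor dimers were incubated on the arrays for 1 h, antibodies against each partner (one per run) detected binding, and scanned fluorescence was regression-normalized. Binding z-scores take the random background probes as reference.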

[2] = system: LXRa:RXRa (NR concentration 270 nM, RXRa partner concentration 90 nM)
Summary of the method: as §1

[3] = system: LXRa homodimer (NR concentration 270 nM)
Summary of the method: as §1

[4] = system: LXRb:RXRa (NR concentration 270 nM, RXRa partner concentration 90 nM)
Summary of the method: as §1

[5] = system: LXRb homodimer (NR concentration 270 nM)
Summary of the method: as §1

[6] = system: PPARa:RXRa (NR concentration 270 nM, RXRa partner concentration 90 nM)
Summary of the method: as §1

[7] = system: PPARg:RXRa (NR concentration 180 nM, RXRa partner concentration 90 nM)
Summary of the method: as §1

[8] = system: PPARg:RXRa 270nM:90nM, anti-RXR (NR concentration 270 nM, RXRa partner concentration 90 nM)
Summary of the method: as §1

[9] = system: PPARg:RXRa 30nM:10nM, anti-RXR (NR concentration 30 nM, RXRa partner concentration 10 nM)
Summary of the method: as §1

[10] = system: PPARg:RXRa 90nM:30nM, anti-RXR (NR concentration 90 nM, RXRa partner concentration 30 nM)
Summary of the method: as §1

[11] = system: PPARg:RXRa DBDmut IVT, anti-RXR (DBD mutation: RXRa K156A/R161A, NR concentration 270 nM, RXRa partner concentration 90 nM)
Summary of the method: as §1

[12] = system: PPARg:RXRa IVT, anti-PPARg (NR concentration 270 nM, RXRa partner concentration 90 nM)
Summary of the method: as §1

[13] = system: PPARg DBDmut:RXRa IVT, anti-PPARg (DBD mutation: PPARg1 K132A/R137A, NR concentration 270 nM, RXRa partner concentration 90 nM)
Summary of the method: as §1

[14] = system: PPARg DBDmut IVT, anti-PPARg (DBD mutation: PPARg1 K132A/R137A, NR concentration 270 nM)
Summary of the method: as §1

[15] = system: PPARg homodimer (NR concentration 180 nM)
Summary of the method: as §1

[16] = system: PXR:RXRa (NR concentration 270 nM, RXRa partner concentration 90 nM)
Summary of the method: as §1

[17] = system: PXR homodimer (NR concentration 270 nM)
Summary of the method: as §1

[18] = system: RARa:RXR (NR concentration 270 nM, RXRa partner concentration 90 nM)
Summary of the method: as §1

[19] = system: RARa homodimer (NR concentration 270 nM)
Summary of the method: as §1

[20] = system: RARb:RXRa (NR concentration 270 nM, RXRa partner concentration 90 nM)
Summary of the method: as §1

Sequence	PBM binding z-score [1]	PBM binding z-score [2]	PBM binding z-score [3]	PBM binding z-score [4]	PBM binding z-score [5]	PBM binding z-score [6]	PBM binding z-score [7]	PBM binding z-score [8]	PBM binding z-score [9]	PBM binding z-score [10]	PBM binding z-score [11]	PBM binding z-score [12]	PBM binding z-score [13]	PBM binding z-score [14]	PBM binding z-score [15]	PBM binding z-score [16]	PBM binding z-score [17]	PBM binding z-score [18]	PBM binding z-score [19]	PBM binding z-score [20]
TCTTGTCGATCAAGCAGGTTAAGAAAGCCTGAGT	-0.117	0.258	-0.542	0.373	-0.662	0.754	-0.443	1.21	2.65	1.95	0.974	0.231	-0.395	0.403	-0.519	0.505	-0.0537	0.33	-0.429	0.222
GGAACGAGGGCAAGTTCATAGCAGAGTTTGATGG	2.59	1.97	0.721	1.46	-0.0122	2.95	2.11	2.35	0.471	1.57	4.12	3.14	-0.982	-0.116	0.648	3.66	5.88	1.72	-0.259	3.37
CTCGAAAGGTCGTGCACAGGTGAGTATACCAAAC	5.53	4.43	0.217	4.18	0.385	5.18	3.43	4.58	1.66	3.05	0.853	2.21	0.533	0.411	2.02	3.56	0.388	4.46	0.659	4.07
TCGGGTAGGTTAGTCGGGGCATTCAGCCAACATA	0.578	0.368	0.422	1.38	0.98	1.01	-0.189	0.977	1.92	1.22	1.77	1.67	0.234	0.0537	0.765	0.737	0.967	0.254	0.816	1.21
AGTCAAAGTTCACTAGGTAACGTACGATTCAGCT	5.6	5.41	3.55	3.27	0.963	4.79	7.47	6.6	3.88	5.98	3.29	5.13	1.36	1.27	3.23	4.37	3.12	3.45	1.53	4.71
GCAGCCAGGTGAAACGCAGGTAACTCAGGGTGGC	-0.375	-0.533	-0.628	-0.952	-1.52	0.132	0.166	-0.353	-0.793	-0.229	1.32	1	-1.26	-1.53	-1.44	-0.698	-1.29	0.121	-2.03	0.362
TCTTGTAGATCACGCAGGTTAAGAAAGCCTGAGT	0.613	0.539	-0.162	0.551	-0.17	1.09	-0.0924	1.37	2.72	1.89	2.2	1.64	0.55	0.645	0.083	0.585	0.000906	0.685	0.00384	0.386
ATCTCTAGATAAAGATAGTTCAGTGAATGCAAAT	-0.281	0.122	0.343	0.191	0.206	-0.0361	0.872	0.0626	0.338	0.179	-0.378	-0.22	0.441	0.839	0.626	0.206	0.643	0.29	0.981	0.124
ACTATTAGTGGAGACGAGGGCAACCGATAGGTTG	0.0192	-0.21	-0.488	-0.347	-0.31	-0.00529	0.674	0.335	-0.0792	0.232	-0.144	0.852	0.383	0.735	-0.247	0.218	0.0964	0.0871	0.227	0.779
ATCGAAAGGTCGACGGGGTGAGTATACACCGTTT	4.95	3.54	0.287	3.23	0.368	4.57	3	3.48	0.859	2.28	0.683	2.19	1.15	0.814	2.18	3.64	1.33	4.46	0.456	3.98
CCGACTGGGGCAAAAAGGTTACCATACCATCCGG	0.468	0.384	-0.0503	1.14	-0.735	2.38	1.48	1.95	0.214	1.25	2.47	2.82	-0.595	-1.12	0.536	1.1	-0.0306	1.87	0.158	2.05
AGAATGAGGTTATTAAGATCGGGGAATTGCGGTC	1.39	1.31	0.0422	1.14	0.139	2.39	0.982	1.43	0.253	0.888	2.65	2.39	0.666	-0.0579	0.639	1.23	0.366	1.26	0.527	1.37
TCATATAGTTAAATGCTAGGTGAAAGTCCGATCT	0.982	0.66	0.335	0.729	0.331	0.834	0.464	2.11	3.69	2.89	2.22	0.879	0.746	1.69	1.11	0.631	0.356	0.763	1.49	0.272
ATCGAAAGGTCGAGGTGAATATAGAGAAAGGGAA	4.19	3.5	0.21	2.79	0.889	4.65	3.91	3.97	1.51	2.95	0.454	2.9	1.3	0.685	1.72	2.6	0.39	3.39	1.13	4.2
